Compound activity as filed in PubChem.
A selection: hits, their analogues and other compounds. The true share with any hit is near 19%.
ELG1 repair inh: ELG1-dependent DNA repair inhibition. HEK293T ELG1-luciferase reporter, luminescence, 16 h; DNA damage induced by 5-fluorouridine. Potency, µM (doses to about 46.1 µM), for inactives: at the highest dose activity change, negative = inhibition, hits mostly inhibitors. 330,000 compounds, 2.3% hits. AID 504467; note: potency is the fitted concentration of half-maximal effect; nearly all actives have a fitted effect of over 55% in size
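5-Fluorouridine DNA damage + compound/DMSO, 2,000 cells/well, 16 h, 37 °C/5% CO2. ONE-Glo, 30 min RT, luminescence. Readout = decrease in reporter signal.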
Giardia killer: kills Giardia lamblia; Giardia lamblia trophozoite viability; activity change, % at 7.66 µM, hits read low; 340,000 compounds, 0.15% hits; AID 540267; in the data active = activity change below about -80%; inconclusive = between about -30% and that limit;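 note: parasites exposed to compound for two days anaerobically before the ATP read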
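Media and compound were dispensed first, then trophozoites at 100 cells/well; plates sat 48 hrs at 37 deg C without oxygen before ATP luminescence reagent was added and read after 15-30 min at room temperature.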
TDP1 cell noCPT: qHTS for Inhibitors of human tyrosyl-DNA phosphodiesterase 1 (TDP1): qHTS in cells in absence of CPT; DT40 Tdp1-/- hTDP1 cells, no CPT, ATP luminescence, 48 h; Potency, µM (doses to about 46.2 µM), without a hit: at the top dose activity change, negative = growth inhibition, hits mostly inhibitors; 420,000 compounds, 15% hits; note: potency is the fitted concentration of half-maximal effect; nearly all actives have a fitted effect of over 55% in size
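Camptothecin absent (DMSO only). Human TDP1-complemented DT40 knockout cells, 400 cells/well, 37 °C for minimum 48 hr; ATP measured via CellTiter-Glo, 30 min dark incubation, luminescence.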
TDP1 block: inhibitors of human tyrosyl-DNA phosphodiesterase TDP1; Potency, µM (series often up to 130 µM), inactives show at the top dose activity change, negative = inhibition, most hits filed as inhibitors; Q9NUW8; 350,000 compounds, 0.28% hits; recombinant TDP1, AlphaScreen DNA substrate cleavage; note: potency is the fitted concentration of half-maximal effect; nearly all actives have a fitted effect of over 40% in size
Target sequence (Q9NUW8 whole entry, looked up): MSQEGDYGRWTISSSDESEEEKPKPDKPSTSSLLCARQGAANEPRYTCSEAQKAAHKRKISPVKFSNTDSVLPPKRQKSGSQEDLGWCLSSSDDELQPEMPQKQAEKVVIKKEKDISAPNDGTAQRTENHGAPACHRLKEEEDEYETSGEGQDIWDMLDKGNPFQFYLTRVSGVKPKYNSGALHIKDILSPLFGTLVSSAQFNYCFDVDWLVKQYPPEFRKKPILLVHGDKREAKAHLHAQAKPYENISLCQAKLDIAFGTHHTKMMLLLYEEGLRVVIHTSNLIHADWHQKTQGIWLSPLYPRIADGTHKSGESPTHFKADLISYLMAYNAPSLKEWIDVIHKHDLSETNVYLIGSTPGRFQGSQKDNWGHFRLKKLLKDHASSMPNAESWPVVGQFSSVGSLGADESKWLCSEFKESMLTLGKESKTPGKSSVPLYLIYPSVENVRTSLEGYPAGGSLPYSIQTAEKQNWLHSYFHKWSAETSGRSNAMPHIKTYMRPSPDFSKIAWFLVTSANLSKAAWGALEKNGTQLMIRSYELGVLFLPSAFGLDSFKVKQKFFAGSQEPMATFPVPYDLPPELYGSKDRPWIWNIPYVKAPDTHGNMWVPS
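Signal: AlphaScreen proximity between streptavidin donor and anti-FITC acceptor beads on intact substrate. Reaction: Tdp1 1 nM, substrate 15 nM final, 5 min RT after 15 min compound preincubation.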
IL1B secr inh: inflammasome signaling inhibition, IL-1 beta readout. 360,000 compounds, 4.7% hits. activity change, % at 57.5 µM. THP-1 LPS/ATP IL-1B secretion, AlphaLISA, 16 h; stronger effect = lower value; in the data active = activity change below about -50%; inconclusive = mostly about -30% to -49%
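THP-1 cells pretreated 1 hr with compounds (up to 57.5 uM final), then stimulated with LPS (250 ng/mL final) plus ATP (1.25 mM final); secreted IL-1B measured by AlphaLISA after 16 hr, decreased signal indicating inhibition.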
TDP1 cell CPT: DT40-hTDP1 cell growth loss with CPT. 420,000 compounds, 12% hits. chicken DT40 Tdp1-/-;hTDP1 cells + 20 nM CPT, ATP luminescence, 48 h. Potency, µM (titrated, usually from 46.2 µM), for the others: top-dose activity change, negative = growth inhibition, actives largely listed as inhibitors. AID 686979; note: potency is the fitted concentration of half-maximal effect; nearly all actives have a fitted effect of over 55% in size
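Cell growth measured by CellTiter-Glo luminescence after a minimum 48 h, 37 C compound exposure with 20 nM CPT in Tdp1-knockout DT40 cells stably expressing hTDP1, seeded 400/well; qHTS titration format.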
Starred values were filed as active, the others as inactive; [ ] = remark or other dose. Unless noted, calls come from the whole dose curve; as a rule, active = well fitted curve in the direction sought with a large enough effect; inconclusive = small, poorly fitted or top-dose-only effect, or another doubt; inactive = no such curve, though single readings can be large; an effect the other way counts as inactive or inconclusive. % is set by controls: 0 for no effect and ±100 for the full control effect.

For O=C(CCCN1C(=O)/C(=C/c2ccco2)SC1=S)Nc1ccccc1C(=O)O the results were ELG1 repair inh 3.2%, Giardia killer -5.8, TDP1 cell noCPT inconclusive, IL1B secr inh 0.0 and TDP1 cell CPT -25.2%.
For CC(C)CNC(=O)CCSc1nc(-c2ccc3c(c2)OCO3)cc(C(F)(F)F)n1 the results were TDP1 block 0.0%.
For Cc1ccc2c(c1)N(C(=O)CCC(=O)NCc1cccc(F)c1)CC(C)O2 (configuration not stated) the results were TDP1 cell noCPT inconclusive, TDP1 block 5.7% and TDP1 cell CPT inconclusive.
CN(C)C(=O)c1cccc(-c2cnc3c(NC=O)cc(-c4ccccc4N(C)C)cn23)c1 was read as TDP1 cell noCPT 16.4µM*, IL1B secr inh 24.2 and TDP1 cell CPT 23.1µM*.
For COc1ccccc1NC(=O)CCN1C(=O)/C(=C/c2cc(OC)c(OC)c(OC)c2)SC1=S the results were ELG1 repair inh inconclusive, Giardia killer 12.6, TDP1 cell noCPT 14.6µM*, IL1B secr inh -2.4 and TDP1 cell CPT inconclusive.
For COC1(OC)N=C(N)C2(C#N)C(c3ccc4c(c3)OCO4)C12C#N (configuration not stated) the results were ELG1 repair inh inconclusive, Giardia killer 20.7, TDP1 cell noCPT inconclusive, TDP1 block 0.0%, IL1B secr inh -14.2 and TDP1 cell CPT 8.2µM*.
COc1cc(C(=O)NNC(=O)CNC(=O)c2ccc(Br)o2)cc(OC)c1OC was read as ELG1 repair inh 1.0%, Giardia killer 3.3, TDP1 cell noCPT 4.6%, TDP1 block 3.4%, IL1B secr inh 6.0 and TDP1 cell CPT 3.5%.
Cc1ccccc1NC(=O)CSc1nc2ccc(NC(=O)c3cccs3)cc2s1 was read as TDP1 cell noCPT 20.6µM*, TDP1 block 0.5% and TDP1 cell CPT inconclusive.
CCc1cc(C(=O)NNC(=O)CCl)sc1C was read as ELG1 repair inh -3.5%, Giardia killer 10.7, TDP1 cell noCPT inconclusive, TDP1 block 6.3%, IL1B secr inh -28.0 and TDP1 cell CPT 14.6µM*.
For CCOC(=O)CNC(c1ccccc1)c1cc(Br)ccc1NC(=O)CCN1CCOCC1 (configuration not stated) the results were ELG1 repair inh 4.9%, Giardia killer -25.3, TDP1 cell noCPT 0.82µM*, TDP1 block 5.5%, IL1B secr inh inconclusive and TDP1 cell CPT 2.06µM*.
COc1ccc(-c2cn3nc(N4CCCC(C(=O)NCc5ccccc5OC)C4)sc3n2)cc1 (configuration not stated) was read as TDP1 cell noCPT inconclusive, TDP1 block 2.5% and TDP1 cell CPT 18.4µM*.
For Oc1ccccc1/C=N/NC(=S)NC1CC2C=CC1C2 (configuration not stated) the results were ELG1 repair inh inconclusive, Giardia killer 16.3, TDP1 cell noCPT 1.64µM*, TDP1 block 8.6%, IL1B secr inh -100.0* and TDP1 cell CPT 1.84µM*.
For COc1cc(C(C)=O)ccc1OCC(=O)N(CCC1=CCCCC1)c1c(N)n(Cc2ccccc2)c(=O)[nH]c1=O the results were ELG1 repair inh inconclusive, Giardia killer -10.5, TDP1 cell noCPT inconclusive, IL1B secr inh 34.7 and TDP1 cell CPT inconclusive.
Screening CCCSCCCNC(=O)c1cc2n(n1)CCCN(Cc1ccc(C)cc1)C2=O returned TDP1 cell noCPT inconclusive, TDP1 block 1.2% and TDP1 cell CPT 18.4µM*.
Screening O=C(CNC(=O)c1cccc([N+](=O)[O-])c1)NC1CCCc2ccccc21 (configuration not stated) returned ELG1 repair inh 5.2%, Giardia killer 12.7, TDP1 cell noCPT inconclusive, TDP1 block 0.7%, IL1B secr inh 18.8 and TDP1 cell CPT inconclusive.
Screening COc1ccc(N2C(=O)CS(=O)(=O)C23C(=O)N(Cc2ccccc2)c2ccccc23)cc1 (configuration not stated) returned TDP1 cell noCPT inconclusive, TDP1 block -2.1% and TDP1 cell CPT -28.7%.
Cc1cccc2cc3c(NC(=O)c4ccccn4)nn(C)c3nc12 was read as ELG1 repair inh 3.8%, Giardia killer 6.6, TDP1 cell noCPT 9.2µM*, TDP1 block 1.0%, IL1B secr inh 36.8 and TDP1 cell CPT inconclusive.
For COc1cccc(-c2cc(=O)c3cc(NC(=O)c4cccnc4)ccc3[nH]2)c1 the results were TDP1 block 2.0%.
`CC(NCC(=O)Nc1cc(S(=O)(=O)N2CCCCCC2)ccc1Cl)c1ccccc1` (configuration not stated) gave ELG1 repair inh inconclusive, Giardia killer 20.1, TDP1 cell noCPT 13µM*, IL1B secr inh -9.6 and TDP1 cell CPT 18.4µM*.
Screening COc1ccc(-c2oc3cc(O)c(OC)c(O)c3c(=O)c2OC)cc1 returned ELG1 repair inh 11.8%, Giardia killer 5.7, TDP1 cell noCPT 13µM*, IL1B secr inh 48.1 and TDP1 cell CPT 10.3µM*.
`O=c1oc2ccccc2cc1O` gave TDP1 cell noCPT -5.4%, TDP1 block 13.0%[56.1 µM] and TDP1 cell CPT -11.0%.
COc1cccc2sc(N3CCN(C(=O)C4COc5ccccc5O4)CC3)nc12 (configuration not stated) was read as ELG1 repair inh inconclusive, Giardia killer -6.3, TDP1 cell noCPT inconclusive, TDP1 block 8.0%, IL1B secr inh -6.6 and TDP1 cell CPT inconclusive.
For CN(c1ccc(C(=O)Nc2ccc(Cl)cn2)cc1)S(=O)(=O)c1ccccc1 the results were ELG1 repair inh inconclusive, Giardia killer 9.1, TDP1 cell noCPT 20.6µM*, TDP1 block 0.0%, IL1B secr inh -8.7 and TDP1 cell CPT inconclusive.
`O=C(CSc1ccc(Cl)cc1)Nc1ccc(N2CCN(C(=O)c3ccco3)CC2)cc1` gave ELG1 repair inh inconclusive, Giardia killer 10.4, TDP1 cell noCPT 23.1µM*, TDP1 block 4.5%, IL1B secr inh -67.9* and TDP1 cell CPT inconclusive.
`CC(C)(C)CC(C)(C)N=C1Nc2ccc(Cl)cc2NC12C[C@H]1CCC(=O)N3CC[C@@H](C2)[C@@H]13` (some centres not stated) gave TDP1 cell noCPT 12.6µM* and TDP1 cell CPT inconclusive.
`COc1ccc(-c2ccnc(-c3ccncc3)n2)cc1` gave ELG1 repair inh 7.8%, Giardia killer 10.3, TDP1 cell noCPT 16.4µM*, TDP1 block -1.9%, IL1B secr inh 15.8 and TDP1 cell CPT inconclusive.
